# Measured values: ChEMBL document CHEMBL1157539, “Thousands of chemical starting points for antimalarial lead identification” (Nature, 2010)
# Key:
# Type in all cases: functional
# Plasmodium falciparum [1] = assay: GSK_TCMDC: Inhibition of Plasmodium falciparum 3D7 in whole red blood cells, using parasite LDH activity as an index of growth. Test compounds present at 2uM
# Plasmodium falciparum [2] = assay: GSK_TCMDC: Inhibition of Plasmodium falciparum Dd2 in whole red blood cells, using parasite LDH activity as an index of growth. Test compounds present at 2uM
# HepG2 = assay: GSK_TCMDC: Percent inhibition of human HepG2 cell line. Test compounds present at 10uM.
Structure (SMILES),Inhibition (Plasmodium falciparum [1]) [%],Inhibition (Plasmodium falciparum [2]) [%],Inhibition (HepG2) [%]
Cl.N#Cc1ccc2c(c1)CCN(CCC1CCC(NC(=O)c3cc4ccc(Br)cc4[nH]3)CC1)C2 (stereo not given),100,17,12
Cc1nc(-c2nc(NCc3ccccn3)ncc2-c2ccsc2)sc1C,92,87,0
CCN(CC)c1nc(-c2ccccc2)cc(-c2ccccc2)c1C#N,100,66,0
COC(=O)c1ccc(C2OC3(C(=O)c4ccccc4C3=O)C(OC)=C2Cl)cc1C(C)=O (stereo not given),99,85,0
Cc1cc(=NN=Cc2ccccn2)c2cc(F)ccc2[nH]1,100,96,9
Cc1cc(C)n(-c2nc(Nc3cccc(C(F)(F)F)c3)nc(-n3nc(C)cc3C)n2)n1,99,88,0
CNCCNCc1ccc(-c2cccc(-c3nc4cc(C(F)(F)F)ccc4[nH]3)c2)cc1.O=C(O)C(F)(F)F,98,77,27
CNCCNc1nccc(N2CCc3ncnc(Nc4ccc(OCc5cccc(F)c5)c(Cl)c4)c3C2)n1,100,98,30
Cc1ccc(OCC2CCN(c3ncc(C(=O)NCCCN4CCCC4=O)cc3Cl)CC2)cc1,94,71,7
CN1CCN(CCCN(Cc2cccc(-c3cccc(CNC4CCCC4)c3)c2)C(=O)CCC2CCCC2)CC1.O=C(O)C(F)(F)F,100,96,35
CN1CCc2cc(I)c(O)cc2C1Cc1ccccc1Cl.Cl (stereo not given),98,96,0
CCOC(=O)C(Oc1ccc2ccccc2c1)C(=O)OCC,98,0,8
O=C(Oc1ccc(Cl)cc1C(=O)Nc1ccc([N+](=O)[O-])cc1Cl)c1ccccc1,97,19,88
CC(Nc1ccc2c(c1)CCC2)C(=O)Nc1cc(C(F)(F)F)ccc1N1CCOCC1 (stereo not given),100,100,0
Clc1cc(Nc2ccnc3ccc(Br)cc23)ccc1Oc1ccc(Cl)c2ccccc12,99,86,6
Cn1cncc1CCCN(Cc1ccc(-c2ccc(C(F)(F)F)cc2)cc1)C(=O)Cn1c(CCc2cccc(F)c2F)cc(=O)c2cccnc21,85,59,17
CC(C)C[C@H](NC(=O)c1cc2ccccc2s1)C(=O)N[C@H]1CCN(Cc2ccc(OCCCN(C)C)c(Cl)c2)C1.O=C(O)C(F)(F)F,100,89,83
CC(C)[C@H](NC(=O)c1c(CN2CCC(N3CCCCC3)CC2)c(-c2ccccc2)nc2cc(O)ccc12)c1ccccc1,100,73,10
CCCN(CCC)C(=O)c1cc(C(=O)N[C@@H](Cc2ccccc2)[C@H](O)CNCc2cccc(C(F)(F)F)c2)cc(N2CCCCS2(=O)=O)c1,99,74,0
O=C(O)C(F)(F)F.c1ccc(CCNCc2ccc(-c3ccc(CNCc4ccc5c(c4)OCO5)cc3)nc2)cc1,94,67,24

Structure (SMILES),Inhibition (Plasmodium falciparum [1]) [%],Inhibition (Plasmodium falciparum [2]) [%],Inhibition (HepG2) [%]
CN(C)CC1CCCN1Cc1ccccc1-c1cnn(C)c(=O)c1Oc1cccc(C#N)c1.O=C(O)C(F)(F)F (stereo not given),92,15,26
Brc1ccccc1CNc1ccnc(NCCn2ccnc2)n1,99,33,72
CC(=O)Nc1ccc(CCNC(C)Cc2ccc(C(=O)Nc3ccc(CC(C)NCCc4cccc(Cl)c4)cc3)cc2)cc1.Cl (stereo not given),100,84,50
Cc1cccc2nc(-c3ccc(-c4ccc(NC(=O)Nc5ccc(Cl)c(Cl)c5)cc4)cc3)[nH]c12,100,100,37
Cc1ccc(/C=C/C(=O)NCCCCCN2CCC(c3c[nH]c4ccccc34)CC2)cc1,86,7,36
COc1ccc(Nc2nccc(N3CCC(NS(=O)(=O)c4ccc(NC(C)=O)cc4)C3)n2)cc1 (stereo not given),100,16,3
CN1CCC(C(=O)N(Cc2ccc(-c3ccc(CNCCc4ccc(S(C)(=O)=O)cc4)cn3)cc2)C2Cc3ccccc3C2)CC1.O=C(O)C(F)(F)F,98,49,21
O=C(O)C(F)(F)F.O=S(=O)(NC1CCN(c2ccnc3cc(Cl)ccc23)C1)c1cccs1 (stereo not given),100,76,6
NC(=O)C1CCN(Cc2ccc(-c3ccc(-c4nc5cc(F)ccc5[nH]4)cc3)cc2)CC1.O=C(O)C(F)(F)F,100,100,12
O=C(/C=C/c1ccc(Cl)cc1Cl)NCCCCCN1CCC(c2c[nH]c3ccccc23)CC1,99,9,95
O=C(Nc1cc(F)cc(F)c1)N1CCOC(CCN2CCC3(CCc4ccccc43)CC2)(c2ccc(Cl)c(Cl)c2)C1 (stereo not given),100,86,32
COC(=O)c1cccc(CNCc2ccc(-c3ccc(-c4nc5cc(C(F)(F)F)ccc5[nH]4)s3)cc2)c1.O=C(O)C(F)(F)F,100,96,34
Nc1cccc(CNCc2cccc(-c3ccc(-c4nc5ccccc5[nH]4)s3)c2)c1.O=C(O)C(F)(F)F,100,90,8
CCC(C)NS(=O)(=O)c1ccc2nc(Nc3ccc(C)cc3)n(C3CCCCC3)c2c1 (stereo not given),97,97,0
O=C(NCC1CC1)C1CCN(C(c2ccccc2)c2cc(F)cc(F)c2)CC1 (stereo not given),99,95,0
COc1ccc2nccc([C@@H](O)CN3CCC(NCCOc4ccccc4C(F)(F)F)CC3)c2c1.O=C(O)C(=O)O,98,95,2
COc1cc(-c2cc(-c3ccc(OCCN(C)C)cc3)[nH]c2-c2ccncc2)ccc1Cl.Cl,100,100,28
CN(C)c1ccc(CN2CCC(CNC(=O)c3cc(-c4ccccc4F)cs3)C2)cc1.O=C(O)C(F)(F)F (stereo not given),100,33,35
Fc1ccc(C=NNc2nc3ccccc3[nH]2)cc1,98,58,0
COc1ccc2nccc(NC(=O)C3CCC(NCc4ccc5c(c4)NC(=O)CS5)CC3)c2c1 (stereo not given),94,19,0

Structure (SMILES),Inhibition (Plasmodium falciparum [1]) [%],Inhibition (Plasmodium falciparum [2]) [%],Inhibition (HepG2) [%]
Cl.Cn1ncc2c3c(CCN4CCC(NCc5cc6c(cn5)OCCO6)CC4)c(Cl)cnc3ccc21,95,34,1
CC(C)(C)NCc1cc(Nc2ccnc3cc(Cl)ccc23)ccc1F,100,100,21
Cc1ccc(C2CCN(CCCCNC(=O)c3ccc(-c4ccc(C#N)cc4)cc3)CC2)c(O)c1,100,90,45
CN(CCCN(C)c1cc(NC(=O)c2ccc(F)cc2)ccn1)Cc1cccc(F)c1.O=C(O)C(F)(F)F,83,60,0
Fc1ccc2[nH]c(-c3cccc(-c4ccc(CN5CCN(CCN6CCOCC6)CC5)cc4)c3)nc2c1.O=C(O)C(F)(F)F,100,100,30
O=C(NCCN1CCOCC1)c1ccc(-c2ccc(CNCCCc3ccccc3)cc2)nc1.O=C(O)C(F)(F)F,97,10,0
O=C(Nc1ccc(C(F)(F)F)cc1)c1ccc(S(=O)(=O)NC2CCCN(CC3CCCCC3)C2)cc1.O=C(O)C(F)(F)F (stereo not given),99,0,45
Cc1n[nH]c2cc(F)c(-c3cc(OC[C@@H](N)Cc4ccccc4)cnc3-c3ccoc3)cc12.O=C(O)C(F)(F)F,95,15,22
Nc1ncc(-c2cccc(CCN3CCOCC3)c2)cc1-c1nc2cc(Br)ccc2[nH]1.O=C(O)C(F)(F)F,100,98,60
Cc1cccc(Cn2nc(-c3ccccc3)c(N3CCCCC3)cc2=O)c1,98,0,29
O=C(O)C(F)(F)F.OCCN1CCN(Cc2ccc(-c3ccc(-c4nc5cc(F)ccc5[nH]4)cc3)cc2)CC1,100,99,33
COc1ccc(Nc2nccc(-c3c(-c4cccc(NC(=O)c5c(F)cccc5F)c4)nn4ccccc34)n2)cc1Cl,95,71,61
COc1ccc2c(=O)c(I)c(C)[nH]c2c1,96,96,27
Cn1nc(-c2cccc(CNC3CCc4ccccc43)c2)c2cnc(NCCCN3CCCC3)nc21 (stereo not given),99,15,29
Cl.Clc1cccnc1N1CCN(c2ncccc2Cl)CC1,97,0,2
CS(=O)(=O)N1CC2(CCN(CCC(NC(=O)NCc3ccccc3Cl)c3ccc(Cl)c(Cl)c3)CC2)c2ccccc21 (stereo not given),85,98,12
CN(C)CCOc1ccnc2ccc(NC(=O)Cc3ccc(-c4ccncc4)c4ccccc34)cc12,100,100,10
O=C(O)C(F)(F)F.O=c1cc(N2CCNCC2)c(Cl)nn1Cc1ccc(NS(=O)(=O)c2ccc(Oc3ccccc3)cc2)cc1,100,0,3
Cl.O=C(NCc1ccc(C(=O)N2CCC(N3CCCCC3)CC2)cc1)c1cc(-c2cccc(C(F)(F)F)c2)ccc1O,100,58,0
O=C(O)C(F)(F)F.O=C1CCCN1CCCNCc1ccc(-c2cccc(-c3nc4cc(F)ccc4[nH]3)c2)cc1,100,8,12
